Structures are written as SMILES. This is part of a sample that, as a whole, favours compounds with a hit. Of some 79,000 tested, about 15% had one in any assay. Unmarked numbers belong to inactive results. The source made the active and inactive calls. Cut-off read from the data, not from the text of the source: active = growth inhibition above about 70%; inactive = the rest. Where a SMILES comes first, the peptide text is derived from it.

This assay in a line: NCI Yeast Anticancer Drug Screen. Data for the mlh1 rad18 strain (AID 175). The settings on record: S. cerevisiae mlh1 rad18 strain growth inhibition; at 50.0 µM; stronger effect = higher value. A digest of the protocol: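 Test agents were incubated with a yeast strain of defined genotype (DNA damage repair defect). Inhibition of growth was derived by comparison with vehicle-exposed cultures.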
For `c1ccc2c(C3CO3)c3ccc4ccccc4c3cc2c1` (stereo not given), the growth inhibition was 99.2% (active).

Turning to `O=C(NC(=O)c1c(F)cccc1F)Nc1cccc(C(F)(F)F)c1`, the growth inhibition was 10.7%.

Regarding `CC(C)(C)CC(C)(C)[N+](=O)[O-]`, the growth inhibition was 18.4%.

`CC(OC1CC(=O)CC2C(=O)C=CC(=O)C12)c1ccccc1` (stereo not given): the growth inhibition is 26.3%.

Turning to `Cn1cc(N=P(c2ccccc2)(c2ccccc2)c2ccccc2)c(=O)n(C)c1=O`, the growth inhibition is 5.55%.

`O=c1[nH]cnc2ncnn12`: the growth inhibition was 16.4%.

Regarding `CCOc1c(Cl)cc(Cl)cc1C(c1ccc(Cl)cc1S(=O)(=O)O)c1cc(Cl)cc(Cl)c1OCC`, the growth inhibition was 99.2% (active).

As for `COC(=O)C1(C)CCCC2(C)C3CC4OC4(C(C)C)CC3(O)CCC12` (stereo not given), the growth inhibition was 42.1%.

Consider `CC(=O)NC(C(=O)NC(C)C(=O)N1CCCC1C(=O)O)C(C)C` (stereo not drawn) (Ac-Val-Ala-Pro-OH; configuration not given here), for which the growth inhibition is -3.65%.

Take `Cc1cc(Br)cc(C)c1NC(=O)C(=O)C1C(=O)C(CC2C(=O)c3ccccc3C2=O)C(=O)CC1(C)C` (stereo not given): the growth inhibition is 16.4%.

Consider `O=C(O)c1cccc(C2=CCCC2)c1`, for which the growth inhibition is 15.7%.

On to `CCC(=O)C(=O)c1ccccc1`, for which the growth inhibition is 3.2%.

Turning to `CSc1c(C#N)c(N)nc2c(N=Nc3ccc(Cl)cc3)c(N)nn12`, the growth inhibition was -58%.

As for `Oc1cccc2ccc(Br)nc12`, the growth inhibition was -3.25%.

Take `c1ccc(P(CCCP(c2ccccc2)c2ccccc2)c2ccccc2)cc1`: the growth inhibition is -15.8%.

On to `CC(C=O)C1CCCCC1` (stereo not given), for which the growth inhibition was 5.6%.

As to `O=C(OCC(Cl)(Cl)Cl)N1[C@H]2C3=C(CCC3)[C@@H]([C@H]3O[C@H]32)N1C(=O)OCC(Cl)(Cl)Cl`, the growth inhibition is 2.3%.

As to `CCOc1c(N=Nc2ccccc2C)c(C)nn1C(N)=S`, the growth inhibition is 23.1%.

Regarding `O=[N+]([O-])c1ccc(N/N=C2\C=CCCC2)c([N+](=O)[O-])c1`, the growth inhibition is 17.1%.

Consider `CCOc1cccc(C=Nc2ccccc2SSc2ccccc2N=Cc2cccc(OCC)c2O)c1O`, for which the growth inhibition is 68.5%.

As for `Cc1cccc(NC(=O)O/N=C(\Cl)C(C)C)c1`, the growth inhibition is -43.4%.

On to `O=c1c(-c2c(-c3ccccc3)oc3ccc(Cl)cc3c2=O)c(-c2ccccc2)oc2ccc(Cl)cc12`, for which the growth inhibition is 3.75%.

Consider `NNC(=O)c1nc[nH]c1C(=O)NN`, for which the growth inhibition was 32%.

Take `CSCCC(N)=O`: the growth inhibition was 2.9%.

`CC(=O)c1cc([N+](=O)[O-])c[nH]1`: the growth inhibition was 0.5%.

Take `CC(C)=Cc1cc(-c2cc(C=C(C)C)on2)no1`: the growth inhibition was 4%.

On to `CN1C(C(=O)O)CCC1C(=O)O` (stereo not given), for which the growth inhibition is 2%.

In the case of `O=C(N/N=C\c1cccc2c([N+](=O)[O-])cccc12)Nc1ccccc1`, the growth inhibition is -31.6%.

In the case of `CCOc1ccc(C(C)c2cc3c(cc2OC)OCO3)cc1` (stereo not given), the growth inhibition was 11.8%.

In the case of `Cc1ccccc1-c1nc2c([nH]1)c(=O)n(C)c(=O)n2C`, the growth inhibition is 2.75%.

In the case of `CCC(c1cccc(OC)c1)C(C(=O)O)c1ccc(OC)cc1` (stereo not given), the growth inhibition is 27.2%.

With `N#CCCOCCSCCC#N`, the growth inhibition is -1.8%.

As to `C1C[OH+]CC[OH+]CCNCC[OH+]CC[OH+]CCN1.Cl.[Cl-].[Pt+4]`, the growth inhibition was 7%.

Turning to `O=NN(CCCl)C(=O)NCc1ccc[n+]([O-])c1`, the growth inhibition was 8.2%.

Consider `C/C=C/c1nc2ccccc2[nH]1`, for which the growth inhibition is -0.95%.

As for `N#CC(c1ccccc1)c1cccc(C(=O)O)c1` (stereo not given), the growth inhibition is 5.45%.

Turning to `Cn1cc(C2(C)CC(C)(C)c3c2n(C)c2ccccc32)c2ccccc21` (stereo not given), the growth inhibition was 2.95%.

Turning to `OCCN(c1ccccc1)c1nc(N(CCO)c2ccccc2)nc(N(CCO)c2ccccc2)n1`, the growth inhibition is 1.7%.

For `N#CCCN(C1=NN(C(=O)CC(=O)Nc2cccc(Cl)c2)C(c2ccccc2)C1)c1ccccc1Cl` (stereo not given), the growth inhibition is -30.9%.

For `CNC(=S)N(C)c1ccccc1`, the growth inhibition is -23.3%.

The values above are taken from PubChem BioAssay (NCI).
